From ChEMBL document CHEMBL1157539, “Thousands of chemical starting points for antimalarial lead identification” (Nature, 2010)

system: Plasmodium falciparum; assay: GSK_TCMDC: Inhibition of Plasmodium falciparum 3D7 in whole red blood cells, using parasite LDH activity as an index of growth. Test compounds present at 2uM; assay type: functional

SMILES | Inhibition [%]
Cn1nc(-c2ccc(CNC3CCc4ccccc43)cc2)c2cnc(NCCCN3CCCC3)nc21 (stereo not given) | 92
O=C(NCCCCCN1CCCN(C(=O)Nc2ccc(F)c(C(F)(F)F)c2)CC1)C1CC1c1ccc(Cl)c(Cl)c1 (stereo not given) | 90
CCc1cc2c(O)c([N+](=O)[O-])c(=O)oc2cc1OCCCCCOc1cc2oc(=O)c([N+](=O)[O-])c(O)c2cc1CC | 99
CC[C@H](C)CNC(=O)c1cccc(-c2cccc(CNCC3CNCCCO3)c2)n1.O=C(O)C(F)(F)F (stereo not given in full) | 91
COc1ccccc1C1CCN(C2CCC(NC(=O)/C=C/c3ccc4c(c3)OC(F)(F)O4)CC2)CC1 (stereo not given) | 98
O=C(O)c1ccc2nc(-c3ccccn3)c(-c3ccccn3)nc2c1 | 97
COc1ccc(-c2ccc(NC(=O)c3cccc(C#N)c3)cc2)cc1CN1CCNCC1.O=C(O)C(F)(F)F | 100
CCc1cc(C(=O)c2cccc(C)c2)c(NC(=O)CN2CCN(C(=O)c3ccco3)CC2)s1 | 91
COc1ccc(OCC(O)CN(Cc2ccccc2OC)C(=O)Nc2ccc(Br)cc2)cc1 (stereo not given) | 97
CCCN(Cc1ccc(OCC)cc1)Cc1cc(=O)c2cc(Cl)ccc2[nH]1 | 82
CCN(CC)CCN(Cc1ccc(-c2ccc(C(F)(F)F)cc2)cc1)C(=O)Cn1c(CCc2c(F)cccc2F)nc(=O)c2ccccc21.O=C(O)C(O)C(O)C(=O)O | 100
Cl.O=c1cc(NCCNCc2cccc(-c3ccccc3)c2)[nH]c2ccccc12 | 93
Cc1ccc2nc3c(cc(C(=O)NCCc4ccccc4)c(=N)n3CCCOC(C)C)c(=O)n2c1 | 96
Cc1cc(O)c(CN(C)Cc2ccc(N(C)C)cc2)cc1C(C)C | 100
C=CCOC(=O)N1CCC(CNCc2cccc(-c3ccc(-c4nc5cccc(C)c5[nH]4)s3)c2)C1.O=C(O)C(F)(F)F (stereo not given) | 100
CCOC(=O)c1ccc(-c2cnoc2-c2cc(CC)c(OC)cc2O)o1 | 100
CS(=O)(=O)c1cccc(-c2cnc(N)c3cc(-c4ccc5c(c4)OCO5)ccc23)c1.O=CO | 91
Oc1ccc2ccccc2c1C=NNc1nc(=Nc2ccccc2)nc(N2CCOCC2)[nH]1 | 100
CCCCCCCNC(=O)NCC1CCCN(CCCCCNC(=O)/C=C/c2ccc(Cl)c(Cl)c2)C1 (stereo not given) | 86
C#CCOc1ccc2ccccc2c1CNCCCCCCNCc1c(OCC#C)ccc2ccccc12.CS(=O)(=O)O | 100

SMILES | Inhibition [%]
O=C(/C=C/c1ccc(Cl)cc1)NCCCCCN1CCC(C(=O)Nc2cccc(Cl)c2)CC1 | 97
COc1ccc2c(=NN=CC=Cc3ccccc3)cc(C)[nH]c2c1 | 99
COc1cc(Nc2nccc(N3CCC(NC(=O)c4cccc(C#N)c4)C3)n2)cc(OC)c1OC (stereo not given) | 91
COc1ccc2ncc(F)c(CCN3C[C@H](CNCc4cc(F)c5c(c4)NC(=O)CO5)[C@H](O)C3)c2n1.Cl | 94
O=C(Nc1cccc(C(F)(F)F)c1)Nc1ccc(Cl)c(C(F)(F)F)c1 | 99
c1nc2nc3c(c(Nc4ccc5c(c4)CCC5)n2n1)CCC3 | 87
CCN(CC)CCCNc1nccc(N2CCc3ncnc(Nc4ccc(OCc5cccc(F)c5)c(Cl)c4)c3C2)n1 | 100
CN(C)CCCNCCS(=O)(=O)c1cccc(Nc2ccc(-c3cccc(N(C)C)c3)cn2)c1 | 98
CCCCc1ccc(NC(=O)Nc2cccc(CCNCc3ccccc3)c2)cc1.O=C(O)C(F)(F)F | 94
NC(=O)c1ccsc1NC(=O)CNC(c1ccccc1)c1ccccc1 | 88
O=C(Nc1cccc(CN2CCCN(Cc3ccc(F)cc3)CC2)c1)c1cc2ccccc2s1.O=C(O)C(F)(F)F | 91
Cc1cc(-c2cccc(CNCc3ccc(F)cc3)c2)ccc1S(=O)(=O)NCCN1CCCC1.O=C(O)C(F)(F)F | 100
Cc1cc(C(F)(F)F)n2nc(C(=O)N(Cc3cncn3Cc3ccccc3F)CC3CC3)cc2n1 | 100
CC(=O)O.CCC[C@@H]([C@@H](CC1CCCCC1)C(=O)N[C@H](C(=O)Nc1nccc(N)n1)C(C)(C)C)N(O)C=O | 96
CC1(C)N=C(N)N=C(N)N1c1ccc(Oc2ccccc2)cc1.Cl | 98
COc1ccc2ncc(F)c([C@H](O)CN3CCC(NCc4ccc5c(c4)NC(=O)CS5)CC3)c2c1.Cl | 100
Cl.FC(F)(F)c1ccccc1OCc1cc(-c2ccncc2)c(COc2ccccc2C(F)(F)F)cc1C1=CCNCC1 | 98
Cn1nc(-c2ccc(NC(=O)Nc3cc(C(F)(F)F)ccc3F)cc2)c2cnc(NCCCCN3CCCC3)nc21.O=C(O)C(F)(F)F | 98
Cc1cc(=NN=Cc2ccccc2)c2cc(F)ccc2[nH]1 | 100
O=S(=O)(Nc1ccc(CCN2CCC(N3CCCCC3)CC2)cc1)c1ccc2ccccc2c1 | 100
